In PubChem BioAssay AID652141 (The Scripps Research Institute Molecular Screening Center, 2013) one finds inhibition data, which are given here for 94 molecules.

Hit rate of the full screen: of about 5,600 compounds, about 4,500 (80%) were called active. So high a share suggests a set chosen from earlier hits. A selection follows. A number with no mark means an inactive call. No stated cut-off is given here; in the data, active means inhibition above about 10%; inactive means the rest.

A word on the inhibition: it is the drop in the measured response relative to a control, in per cent.

A short description of this assay: inhibition of coupled GDH and TPI enzymes – biochemical, fluorescence, high throughput, artefact control for M. tuberculosis FBA inhibitor project (AID 652141). The settings on record: GDH-TPI coupled enzyme counterscreen, at 1 µM, stronger effect = higher value. In general terms: A counterscreen serves to expose hits that act by an unwanted route or on another target.
For the molecule `c1ccc2c(NC3C4CC5CC(C4)CC3C5)nc(N3CCOCC3)nc2c1` (centres undefined), the inhibition is 95.8% (active).
In the case of `CCCS(=O)(=O)Nc1c(C(=O)O)[nH]c2ccccc12`, the inhibition is 48.1% (active).
Consider `CCN(C(=O)Nc1cccc2ccccc12)c1ccccc1`, for which the inhibition was 118% (active).
To `Cc1ccc2nc(/C(C#N)=C\c3ccc(OC(=O)c4cccs4)cc3)[nH]c2c1` belongs 39% (active).
For the molecule `Cc1nc(NCCN)c(C#N)c2c1COC(C)(C)C2`, the inhibition is 76.9% (active).
On to `CC(C)(C)NC(=O)COc1ccc(CNc2ccc3[nH]c(=O)[nH]c3c2)cc1`, for which the inhibition was 2.64%.
`Cc1nc2ccc(NC(=O)N3CCC(c4ccccc4)C3)cc2nc1C` (centres undefined): the inhibition was 70.1% (active).
In the case of `Oc1ccc(Br)cc1C=Nc1ccc2[nH]ncc2c1`, the inhibition was 51.6% (active).
Consider `C=CCc1c(C)nc2cc(-c3ccccc3)[nH]n2c1=O`, for which the inhibition was 49.2% (active).
Consider `CCCCNc1c(-c2cccc(Sc3ccc(OC)cc3)c2)nc2ccccn12`, for which the inhibition was 32.5% (active).
Regarding `CC(C)(C)C(=O)Nc1cccc(-c2ccc[nH]2)n1`, the inhibition was 71% (active).
The same measure for `O=C(CCC(=O)N/N=C/c1ccc(Br)o1)N/N=C/c1ccc(Br)o1`: 88.2% (active); for `CCN1CCN(C(=O)c2cc3cc4ccc(OC)cc4nc3s2)CC1`: 74.1% (active).
`CC[C@@H]1Cc2cc(O)ccc2C2=C1c1ccc(O)cc1C[C@H]2CC`: the inhibition was 79.8% (active).
The same measure for `Cc1ccc(-c2nc(C#N)c(NCCCn3ccnc3)o2)cc1`: 34.1% (active); for `CCOC(=O)c1cc2cc(C)ccc2[nH]1`: 42.5% (active); for `CC1(C)Cc2c(C#N)c(SCc3nc4ccccc4[nH]3)nc(N3CCOCC3)c2CO1`: -4.7%.
The same measure for `CC(C)c1nc(N2CCOCC2)c(C#N)c2c1COC(C)(C)C2`: 32.5% (active); for `CN(C)CCCNC(=O)c1ccc2[nH]c3ccccc3c2c1`: 96.7% (active).
The same measure for `CN(C(=O)c1cc2c(=O)n3ccccc3nc2s1)C1CCCCC1`: 46.3% (active); for `COc1ccc2oc(=O)c(C(=O)NCc3ccccn3)cc2c1`: -4.05%.
In the case of `COC(=O)c1c(C)c(C)nc(N)c1C#N`, the inhibition is 49.5% (active).
Regarding `COc1cc(/C=C/c2ccc(/C=C/c3cc(OC)c(OC)c(OC)c3)cc2)cc(OC)c1OC`, the inhibition is 11.4% (active).
With `COc1ccc(-n2cc(CNC3CCOCC3)c(-c3cccc(F)c3)n2)cc1`, the inhibition is 15.8% (active).
In the case of `Cc1cnc(C(=O)OCC(=O)N2CCc3ccccc32)cn1`, the inhibition is 99.3% (active).
For the molecule `COc1ccc(-n2cc(CN(C)Cc3n[nH]c(=O)[nH]3)c(-c3cccc(F)c3)n2)cc1`, the inhibition was 37.4% (active).
To `CCC(C)N(C(=O)COC(=O)C1C(C(=O)OC)=C(C)NC(C)=C1C(=O)OC)C1CCS(=O)(=O)C1` (centres undefined) belongs 111% (active); to `COC(=O)CSc1nc(C)c2ccc(OC)cc2n1`, -4.3%.
For the molecule `COc1cc(C(F)(F)F)nc2c(Br)c(C(C)(C)C)nn12`, the inhibition is 47.7% (active).
As to `c1cc(-c2ccc3[nH]ccc3c2)n2ccnc2c1`, the inhibition is 62.4% (active).
`CCOC(=O)c1c(-c2ccccc2)oc2ccc(OCC(=O)NN)cc12`: the inhibition is 74.7% (active).
For the molecule `CCc1c(C)nc2cc(C)[nH]n2c1=O`, the inhibition is 41.7% (active).
Take `O=C(O)Cc1sc(-c2ccc(C(=O)O)cc2)nc1-c1ccccc1`: the inhibition was -7.95%.
On to `CC1(C)CC(=O)c2cc(OCC(=O)NCC3CCCO3)ccc2O1` (centres undefined), for which the inhibition is -4.8%.
Take `Cc1ccn2c(c1)nc(=O)c1cc(S(=O)(=O)N3CCC(C)CC3)ccc12`: the inhibition is -0.78%.
For `CCc1cc(=O)oc2cc(C)cc(OCC(=O)N3CCC[C@@H]3C(=O)O)c12`, the inhibition is 54.6% (active).
For the molecule `CCN(CC)c1ccc2cc(C(=O)O)c(=O)oc2c1`, the inhibition was 17.4% (active).
For the molecule `C=CCn1c(N)c(C(=O)OCC(C)C)c2nc3ccccc3nc21`, the inhibition is 59.2% (active).
On to `O=c1oc2ccccc2cc1-c1cn(-c2ccccc2)c(=S)[nH]1`, for which the inhibition was 13.5% (active).
With `Cc1ccc(S(=O)(=O)N2C[C@@H](C)[C@]3(C2)[C@H](O)[C@H](OC(=O)NCc2ccccc2)C[C@H]2C(=O)N(c4ccccc4)C(=O)[C@H]23)cc1`, the inhibition was -1.04%.
As for `O=C(NC1CCN(Cc2ccccc2)CC1)c1cc(Br)c(Br)[nH]1`, the inhibition is 764% [above what the read-out allows, likely interference] (active).
To `Cc1ccc(-c2nc3ccccc3c(=O)n2-c2ccc(Br)cn2)cc1` belongs 98.6% (active); to `CCOc1c2ccc(C(=O)NC3CCCc4ccccc43)cc2nn1CC` (centres undefined), 7.23%.
Regarding `O=C(Nc1ccc2nccnc2c1)c1ccco1`, the inhibition was 515% [above what the read-out allows, likely interference] (active).
As to `COCCCNC(=S)N(CCN(C)C)Cc1cc2cc3c(cc2[nH]c1=O)OCCO3`, the inhibition was 41% (active).
To `CCOc1c2ccc(C(=O)NCc3ccc(OC(F)(F)F)cc3)cc2nn1C` belongs 79.5% (active); to `C#Cc1cc(N2CCN(C(=O)c3ccoc3)CC2)n2nc(-c3cccc(Cl)c3)cc2n1`, 73.9% (active).
Consider `COc1nc(N=C(N)N)nc2c(C)cccc12`, for which the inhibition is 83.6% (active).
The same measure for `CN1CCc2c(sc3c2c(NCc2ccco2)nc2nnnn23)C1`: 183% (active); for `CC(=O)N1C(=O)/C(=C2\SC(=S)N(NC(=O)c3ccc(O)cc3)C2=O)c2ccccc21`: -2.52%.
Take `CCOC(=O)COc1nc(C)cc(C(F)(F)F)c1C#N`: the inhibition is 36.8% (active).
Turning to `c1ccc(Cc2c(-c3ccco3)nc3c4ccccc4ccn23)cc1`, the inhibition is 95.6% (active).
`Cc1cc(S(=O)(=O)c2cc3ccc(O)c(C)c3oc2=O)ccc1F`: the inhibition is 40.8% (active).
The same measure for `COCC(C)OC(=O)c1c(N)n(CCCN2CCOCC2)c2nc3ccccc3nc12` (centres undefined): -2.55%; for `O=C1NC(c2cccc(Cl)c2)Nc2ccccc21` (centres undefined): 84.8% (active); for `O=C(Nc1ccc(-c2nnc(-c3ccccc3)o2)cc1)C1CCCO1` (centres undefined): -0.52%.
The same measure for `CCOc1ccccc1C1CC(c2ccccc2)Nc2nc(N)nn21` (centres undefined): 132% (active).
For `Cc1cc(C)c2c(NC(=O)C3CC3)nn(C)c2n1`, the inhibition was 72.7% (active).
To `CN(C)Cc1c(O)ccc2c(=O)c(-c3ccccc3Cl)coc12` belongs 3.78%.
Regarding `Cc1nc(COc2cc3oc(=O)cc(C)c3cc2Cl)cs1`, the inhibition is 171% (active).
To `COc1ccc(-c2cc(C(=O)Nc3ccccc3O)c3ccccc3n2)cc1` belongs 114% (active); to `Cn1c(-c2ccco2)nc2cc3ccccc3cc21`, 36.5% (active).
For `COc1ccc(C2NC(=O)c3ccccc3N2)cc1` (centres undefined), the inhibition is 122% (active).
With `COc1ccccc1-c1oc2ccccc2c1C#CCCCCO`, the inhibition was 145% (active).
In the case of `O=C(NCCc1ccccc1)c1ccc2c(c1)N(Cc1ccccc1)CCS2`, the inhibition was 29.2% (active).
The same measure for `CC(=O)Nc1ccc(-c2nc3ccccc3o2)cc1`: -2.16%; for `Nc1ccccc1-c1nc2ccncc2[nH]1`: 0.69%; for `Cc1cc(NC(C)C)n2c(nc3ccccc32)c1C#N`: 181% (active).
As to `O=C(NCCN1CCN(Cc2ccccc2)CC1)c1cc2c(=O)[nH]c3ccccc3c2s1`, the inhibition is 125% (active).
Turning to `O=C(O)c1cccnc1Sc1ncnc2sc3c(c12)CCC3`, the inhibition was 47.7% (active).
For `CN(C)S(=O)(=O)c1ccc(N/C=C(\[N+](=O)[O-])S(=O)(=O)c2ccccc2)cc1`, the inhibition was -5.04%.
Consider `CC(C)OCCCNc1ncnc2c1[nH]c1ccc(F)cc12`, for which the inhibition is 97.1% (active).
The same measure for `Cc1cc(=O)oc2c1ccc1ccccc12`: 71.6% (active); for `CCCNC(=O)c1c(N)n(-c2ccc(S(N)(=O)=O)cc2)c2nc3ccccc3nc12`: 3.87%.
`O=C1OCCN1C(=O)[C@H]1[C@H](c2ccc(F)cc2)C(c2ccccc2)=NN1c1ccc(Br)cc1`: the inhibition is 38.6% (active).
Take `COCCN(CCOC)c1nc(N)c2c(N)nc3c(c2c1C#N)CC(=O)N3Cc1ccc(Cl)cc1`: the inhibition is 79% (active).
For `CN(CCc1ccccn1)S(=O)(=O)c1ccc2c3c(cccc13)C(=O)N2`, the inhibition was 103% (active).
Turning to `Cn1cc(-c2ccccc2)cc(C#N)c1=O`, the inhibition was 79.8% (active).
As to `COCCCn1c(CCC(=O)O)ccc1-c1ccc(F)cc1`, the inhibition was 43.6% (active).
`C[C@H]1CN([C@@H](C)CO)C(=O)c2cc(Br)cnc2O[C@H]1CN(C)S(=O)(=O)c1cccs1`: the inhibition is 2.73%.
To `CCCc1cc(=O)oc2c(C)c(OCC(=O)N3CCC(C(=O)O)CC3)ccc12` belongs -7.26%; to `Cc1noc(C)c1COc1ccc2ccc(=O)oc2c1`, 42.7% (active); to `Cc1ccc(Cn2c(C)nc3c(c2=O)c2nc4ccccc4nc2n3Cc2ccco2)cc1`, 48.7% (active).
`CCOc1ccc2nc(NCCNS(=O)(=O)c3ccccc3)c(C#N)cc2c1`: the inhibition is 15.8% (active).
For `COc1ccc(NC(=O)CN(C)C(=O)c2cc(-c3ccc(C)o3)nc3ccccc23)cc1`, the inhibition was 61.4% (active).
In the case of `Nc1ccccc1C(=O)NC1CCCCNC1=O` (centres undefined), the inhibition was 141% (active).
To `Cc1coc2c1c(C)cc1oc(=O)c(CC(=O)NCC(=O)N[C@H](C(=O)O)C(C)C)c(C)c12` belongs 49.8% (active).
To `Cc1cccc(NC(=O)c2sc3nc(N4CCOCC4)c4c(c3c2N)CCCC4)c1` belongs 77% (active).
Take `CC(C)C1Nc2c(C(=O)O)cccc2C(Nc2ccccc2C(=O)O)C1(C)C` (centres undefined): the inhibition is 87.3% (active).
As for `CCCCn1c(-c2cccc(C)c2)nc2cc3[nH]c(=O)c(C(C)C)nc3cc21`, the inhibition was 33.5% (active).
As for `CCOc1ccc2nc(Nc3nc4ccc(NC(C)=O)cc4s3)sc2c1`, the inhibition was 13.8% (active).
`Cc1nc2c(-c3ccccc3)c(C)[nH]n2c(=O)c1Cl`: the inhibition was 81.2% (active).
For the molecule `COc1ccc(-c2nc3cc(C)ccn3c2NC2CCCCC2)cc1SC1CCCCC1`, the inhibition was 41.2% (active).
With `CN1c2ccc(C=O)c3c(C=O)ccc(c23)N(C)C1(C)C`, the inhibition is 19.9% (active).
